Measurements as given in PubChem BioAssay (NCI).
The panel holds about 83,000 compounds, 20% with a hit somewhere; the sample as a whole holds those more often.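 Plates (96-well) were seeded with cells, treated with compound at one concentration, and incubated for 48 hours before percent growth was determined.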 A number with no mark means an inactive call. Activity calls are given as the source filed them. How the source made its calls: active means growth percent below 10; inactive means the rest.

test system: MDA-MB-435 melanoma; test: NCI-60 one-dose screen, 48 h (100 = growth as untreated, 0 = no growth, -100 = all killed); conditions: 10 µM unless noted

| SMILES | growth |
| --- | --- |
| CNC(=O)c1cc(Oc2ccc3nc(NC(=O)NC(C)C)sc3c2)ccn1 | 0.517% (active) |
| O=C1NCCS(=O)(=O)/C1=C\C=C\c1cccc(C(F)(F)F)c1 | 18.2% |
| NCCNc1ccc([N+](=O)[O-])cc1 | 113% |
| Clc1ccc2c(NCCCn3cnc4c(N5CCCC5)nc(Cl)nc43)ccnc2c1 | 101% |
| O=C(/C=C/c1ccc(Cl)cc1)c1ccc(Nc2ccnc3cc(Cl)ccc23)cc1 | 64.8% |
| Oc1c(Cl)cc(Cl)c2ccc(CN3CCNCC3)nc12 | 58.6% |
| O=C1c2ccccc2C(=O)c2cc(Cn3c[n+](Cc4ccc5ccccc5c4)c4ccccc43)ccc21 | 38.4% |
| CC(C)(C#N)c1cc(C(=O)Nc2cc(Nc3ncccc3-c3ncnc4nc[nH]c34)ccc2F)cc(C(F)(F)F)c1 | 29.5% |
| CC(C)n1cc(C2=C(c3cccc4ccccc34)C(=O)NC2=O)c2cc(Br)ccc21 | 61.6% |
| O=CN1N=C(c2cccc(Nc3ccncc3)c2)CC1c1ccc2c(c1)OCO2 (stereo not given) | 92.1% |
| CC(=O)Cc1nsc(NC(=O)c2cc(-c3cc(Cl)ccc3Cl)oc2C)n1 | 101% |
| O=C(O)COc1ccc(F)cc1 | 108% |
| CC(Cc1cccc2ccccc12)C(N)=O (stereo not given) | 98.9% |
| NC(=N\N=C/c1ccc(Cl)cc1Cl)/C(N)=N\N=C/c1ccc(Cl)cc1Cl | 82.6% |
| CCOC(=O)CC1C(CNC(=O)NC)OC(n2cnc3c(NC(=O)Nc4ccccc4)ncnc32)C1O[Si](C)(C)C(C)(C)C (stereo not given) | 53.6% |
